Rows were chosen to be rich in hits. Some 2.4% of all compounds tested hit in one or more screens of this group.
D2 ag-1: D2 dopamine receptor (human) agonism | AID 485358 | 0.53% of 340,000 active | activation, % at 2 µM | HEK293 T-REx D2 cells, calcium flux agonist mode | P14416;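 active = activation over 3 SD above normal in the single-dose calcium agonist read, cut at about 30% in these data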
Target sequence (P14416 whole entry, looked up): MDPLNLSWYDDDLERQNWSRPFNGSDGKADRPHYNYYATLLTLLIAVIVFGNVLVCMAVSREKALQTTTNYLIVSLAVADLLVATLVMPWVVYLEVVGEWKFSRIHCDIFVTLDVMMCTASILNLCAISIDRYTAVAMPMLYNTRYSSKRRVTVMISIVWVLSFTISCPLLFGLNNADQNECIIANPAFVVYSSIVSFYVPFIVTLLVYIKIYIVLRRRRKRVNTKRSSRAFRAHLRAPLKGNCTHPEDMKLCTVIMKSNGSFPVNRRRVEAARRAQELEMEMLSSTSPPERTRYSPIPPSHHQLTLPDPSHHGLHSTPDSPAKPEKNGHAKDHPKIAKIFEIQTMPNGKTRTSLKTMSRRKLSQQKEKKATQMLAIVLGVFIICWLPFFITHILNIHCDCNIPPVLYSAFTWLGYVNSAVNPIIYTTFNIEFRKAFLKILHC
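HEK293 Trex D2 cells, tetracycline-induced, o/n 30 C 5% CO2; no-wash Ca dye, RT 30–90 min; 10-cycle baseline, 23 nl cpd added, kinetic Ca read 180 s; agonist hits = positive Ca response.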
D2 PAM-1: positive allosteric modulators of human D2 dopamine receptor. P14416. HEK293 T-REx D2, calcium flux, EC20 dopamine potentiation. potentiation, % at 10 µM. 0.34% of 340,000 active. AID 485347;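 active = potentiation over 3 SD above the plate norm, cut at about 30% in these data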
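Primary screen. Calcium kinetics in induced HEK293 T-REx D2 cells: compound pre-addition 180 s, EC20 dopamine, 180 s more.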
D2 antagonist: antagonizes the human D2 dopamine receptor; HEK293 TREx D2 cells, calcium flux, dopamine EC80; inhibition, % at 10 µM; 2% of 340,000 active; AID 485344; in the data active = inhibition above about 30%; inactive = below that, where a call was filed
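Tetracycline-induced HEK293 TREx cells expressing D2 receptor forced-coupled to calcium signalling, loaded with no-wash calcium dye. Compounds added and calcium flux read 180 s, then dopamine added at EC80 and read a further 180 s.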
D2 ag-2: activates the human D2 dopamine receptor; DiscoveRx PathHunter D2 beta-arrestin, luminescence, 90 min; 100% = 57 uM dopamine signal; 0.084% of 360,000 active; P14416; activation, % (test concentration not listed); in the data active = activation above about 40%; inconclusive = between about 15% and that limit
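Agonist mode: compounds alone added to overnight-plated D2 PathHunter cells for 90 min at 37 C, with 57 uM final dopamine (EC100) defining full response. Beta-arrestin recruitment detected by chemiluminescent reagent, read after 1 h at ambient temperature.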
D2 PAM-2: potentiates the human D2 dopamine receptor allosterically; P14416; DiscoveRx D2 beta-arrestin cells, luminescence, 90 min; 100% = 57 uM dopamine signal; potentiation, % (test concentration not listed); 0.23% of 360,000 active; AID 624464; in the data active = potentiation above about 50%; inconclusive = mostly about 30% to 49%
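PathHunter beta-arrestin assay in DiscoveRx D2 cells. Compounds were added with an EC20 of dopamine (50 nM final) for 90 min at 37 deg C. Luminescence was read 1 h after detection reagent, with 57 uM dopamine as the EC100 control.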
D3 arrestin ag: D3 receptor agonism confirmed, beta-arrestin readout | shares compounds with D2 ag-1 | DiscoveRx D3 beta-arrestin cells, luminescence, 90 min | Potency, µM (top dose mostly 76.9 µM), most hits filed as activators | 4% of 2,300 active; note: nearly all actives have a fitted effect of over 70% in size
D2 ag-3: activates human D2 dopamine receptor in D3 counterscreen; shares compounds with D2 ag-1; DiscoveRx PathHunter D2 beta-arrestin, luminescence, 90 min; response scale: percent relative to full dopamine signal; Potency, µM (highest dose often 76.9 µM), most hits filed as activators; 5.9% of 2,300 active; AID 720507; note: nearly all actives have a fitted effect of over 70% in size
Of the large screens only hits and unclear results are named; the others gave an inactive call (follow-up assays come after a bar, where shown). Unless noted, calls come from the whole dose curve; as a rule, active = well fitted activation curve with a large enough effect; inconclusive = small, poorly fitted or top-dose-only effect; inactive = flat fitted curve, though single readings scatter.

COc1cc(C)c(NC(=O)C(=S)NCCc2ccccc2)cc1C	none | D3 arrestin ag inactive | D2 ag-3 inactive
c1ccc(OCCN2CCOCC2)cc1	D2 ag-1 37.5 | D3 arrestin ag inactive | D2 ag-3 inactive
CN(Cc1cccs1)C(=O)CCNS(=O)(=O)c1ccc(Br)cc1	none | D3 arrestin ag inactive | D2 ag-3 inactive
O=C1CSc2ccc(S(=O)(=O)NCc3ccc(F)cc3)cc2N1	none
CCCCOC(=O)c1ccc(NC(C)=O)cc1	none
COc1ccc(OC)c(NC(=O)CC2C(=O)NCCN2C(=O)C(F)(F)F)c1 (stereo not drawn)	none (no result: D2 antagonist, D2 ag-2, D2 PAM-2)
Cc1ccc2occ(CN3CCN(c4ccccc4)CC3)c(=O)c2c1	D2 antagonist 67.4 (no result: D2 PAM-1) | D3 arrestin ag inactive | D2 ag-3 inactive
CC(=O)c1cccc(NC(=O)CCn2nc(C)c(S(=O)(=O)N(C)C)c2C)c1	none (no result: D2 antagonist, D2 ag-2, D2 PAM-2)
COC(=O)c1ccc(NC(=O)Cn2c(=O)oc3ccccc32)cc1	none (no result: D2 antagonist, D2 ag-2, D2 PAM-2)
O=C(O)CCc1nnc2cnc3ccccc3n12	none (no result: D2 antagonist, D2 ag-2, D2 PAM-2)
COc1cc2[nH]c(=S)nc(NCC3CCCO3)c2cc1OC (stereo not drawn)	D2 antagonist 32 | D3 arrestin ag inactive | D2 ag-3 inactive
Nc1nonc1-n1nnc(C(=O)N/N=C/c2ccc3c(c2)OCO3)c1-c1ccccc1	D2 antagonist 39 | D3 arrestin ag inconclusive | D2 ag-3 inactive
O=S(=O)(c1ccccc1F)N1CCN(CCOc2ccccc2)CC1	D2 ag-1 31.5, D2 antagonist 39.0 | D3 arrestin ag inactive | D2 ag-3 inactive
CCN(CC)C(=O)c1[nH]cnc1C(=O)N[C@@H](C)C(=O)OC(C)(C)C	none | D3 arrestin ag inactive | D2 ag-3 inactive
CC(=O)c1cccc(S(=O)(=O)N2CCN(CCOc3ccccc3)CC2)c1	D2 ag-1 49.1 | D3 arrestin ag inconclusive | D2 ag-3 inactive
CC(=O)Nc1ccc(/C=N/N2C(=O)NC(C)(c3ccc(OC(F)F)cc3)C2=O)cc1 (stereo not drawn)	D2 ag-1 37.0, D2 antagonist 46.7 | D3 arrestin ag inactive | D2 ag-3 inactive
CCOC(=O)c1c(N)n(-c2ccc(N)cc2)c2nc3ccccc3nc12	D2 ag-1 44.0 | D3 arrestin ag inactive | D2 ag-3 inactive
O=C(/C=C/c1ccc(Cl)cc1)N1CCC(c2nc3ccccc3o2)CC1	none (no result: D2 antagonist, D2 ag-2, D2 PAM-2)
O=C(CSc1ncnc2scc(-c3ccc(F)cc3)c12)c1ccc2c(c1)OCCO2	D2 ag-1 49.9 | D3 arrestin ag inactive | D2 ag-3 inactive
COc1ccc(OC)c(CN2CCN(Cc3cc(=O)oc4cc(O)ccc34)CC2)c1	D2 antagonist 34
CCOC(=O)C1=C[C@@H](C(C)(C)C)N(S(=O)(=O)c2ccc([N+](=O)[O-])cc2)[C@H]1c1ccccc1	none (no result: D2 ag-1, D2 PAM-1, D2 antagonist)
Oc1ccc(Br)cc1C=Nc1ccc2c3c(cccc13)CC2	none | D3 arrestin ag inactive | D2 ag-3 inactive
COc1ccc(C(=O)NCC(=O)N/N=C/c2cn[nH]c2-c2ccccc2)cc1	none (no result: D2 PAM-1) | D3 arrestin ag inactive | D2 ag-3 inactive
CC(=O)Nc1ccc(C(=O)Nc2cc(C(F)(F)F)ccc2-n2cnc3ccccc32)cc1	none | D3 arrestin ag inactive | D2 ag-3 inactive
COc1ccc(CCN2CC(C(=O)N(C)CC(=O)Nc3ccc(Cl)c(C(F)(F)F)c3)CC2=O)cc1OC (stereo not drawn)	none | D3 arrestin ag inactive | D2 ag-3 inactive

High-throughput results: PubChem, National Center for Advancing Translational Sciences (NCATS)
